Reference: paper PMC13494018
A number with no mark means an inactive call. No rule for the calls is given here.

B1: d4r5_design_ppi_332_dldesign_0_cycle1_af2pred (protein)
chain: DVEALVAEAVALIAGDPADAPAARAAAEAAAAALLDATLDDPAAVALLEALAAAAAANPHMADVAATLAKALATAKKIVADQKEATS
B2: d4r5_design_ppi_307_dldesign_0_cycle1_af2pred (protein)
chain: GAREKAREESEKIRKELREKKKEAVAYVEAYLKKKAEANPEYAAEYEAKAEKVRNGGSGTATKALKEVKAEEAAEAAAKAAAA
B3: d4r5_design_ppi_186_dldesign_0_cycle1_af2pred (protein)
chain: VEEVKEKAEEVLKKATEAMKAAKTVEEVRKIRREGHKELRKLGEEGTPESKEIAYKYIEKLNEAAADAISKLL
B4: d4r5_design_ppi_185_dldesign_0_cycle1_af2pred (protein)
chain: NEEALKKALEEAKKLVEEAGKKAGPEVQEKADRLIKVSERKRKLDPEAGALQGIFGAKGLEPDIDKELAKKIIEAFKKALELA
B5: d4r5_design_ppi_196_dldesign_0_cycle0_af2pred (protein)
chain: ALAEAVAAAAEAAAEAAKKNEVTKPIAEKLEEISKKAKELAKEAKENPELKEKAEKEAEKLREELKKLREEAKKLIAEKKAEEAAKA
B6: d4r5_design_ppi_153_dldesign_0_cycle0_af2pred (protein)
chain: LLEEVKKLSEEALKLAKEAKETGSEELREKAREKAKEALELGKKDPEALKIASEATQKMLEIWAEGKAKKNK
B7: d4r5_design_ppi_266_dldesign_0_cycle0_af2pred (protein)
chain: HMLKKLALEKAKEALEKAKEGLKLAKEGKLEEAAKKLQEARELKAEALSLGKKEKSIKKIIEEKAKEVKKIIKEAQKEAKKKK
B8: d4r5_design_ppi_66_dldesign_0_cycle1_af2pred (protein)
chain: GAAEEAAKKAKEEADKAIEAAKKGEKEGAEALLKAAKKLAEAAQKALEAAAEYPEKREEFLKLAKELRKAAKEAEEKAKAEIEAKKKA
B9: d4r5_design_ppi_147_dldesign_0_cycle0_af2pred (protein)
chain: SITERAKLAAEATRAAHRAEAAAKELIKLGGDKKEAEKLRKEAKKALEKAEEAAAKPEKLEELKKETEKAKKIAEEAKKELEELKK
B10: d4r5_design_ppi_205_dldesign_0_cycle1_af2pred (protein)
chain: GEEEAKKAKEKAKKEAKELTDLVDEVAALSGAEAARAYAEKRAKNLVEKAAKEGPEAEKAAKEAAEKILKRAEEIAKAEA
B11: d4r5_design_ppi_48_dldesign_0_cycle1_af2pred (protein)
chain: KAEELLKKGEELMEEGINSENKEEGEKKVKEGAVYYKEGLIEKNPEEPVSEQVKKAKEIYEKYEKELKEKHEKK
B12: d4r5_design_ppi_300_dldesign_0_cycle0_af2pred (protein)
chain: SEVEEKAKKLVKEAAESTPEEAKKKGREVVELAKEHPEVAPVAAKAADEAAEVAKKKDKEVYIILAKTSAQLDAIAA
B13: d4r5_design_ppi_305_dldesign_0_cycle1_af2pred (protein)
chain: KEKEMKKEVKKALEEAKKAAEEAIKSGDVKKLKEAAVKAQEAATVAKYIASKAKDKEVKKEAKKAAKEALELAKKVAEEAKKAE
B14: d4r5_design_ppi_305_dldesign_0_cycle0_af2pred (protein)
chain: MEEKLKKEVEEALKKAEKAAKEAKASGDVKALKEAAMKANEAAAEARAYAAKSKDKETKKFAEEAAKKALELAKETVEAAKKAA
B15: d4r5_design_ppi_239_dldesign_0_cycle0_af2pred (protein)
chain: MGKELQKLADEANKKAKAIAKTLKENLKLAKELSPELAKEAEAAKKALAAARLTFADDLEKGKEELKAVEKDVEALKAKIEKAAA
B16: d4r5_design_ppi_266_dldesign_0_cycle1_af2pred (protein)
chain: GEEAKKALELAKKAVEEAKRGLALAKAGKLEEAAKELQKARELMAEALALGKKNPEVLEEVKKLAKEVKELIREAMEEAKKHR
B17: d4r5_design_ppi_337_dldesign_0_cycle0_af2pred (protein)
chain: SHYEKAREYVKKAIKALKEGKEKEAKEYAKKAAEEIAKTDAEKAREIAKEMRKGVKEVGAGKVGGEMVALIQEARAEAAARNS
B18: d4r5_design_ppi_63_dldesign_0_cycle1_af2pred (protein)
chain: SLAEEAEKKLKEYAALRIEAGDLSEEEAKKTFKEIAKEAKELAKKLEADPNAKEVAKKAKKLAGAAESAAKAIEKA
B19: d4r5_design_ppi_302_dldesign_0_cycle0_af2pred (protein)
chain: SEAEKLYAEALQYANIAKSAYEVNKEAGKEEYKEAKKYVEKLKEVDPEKGEEAEKEVEEKKAEAEKEYEKK
B20: d4r5_design_ppi_292_dldesign_0_cycle1_af2pred (protein)
chain: SMAKELSEALREAVRAAREAVETRGEEVKEEMVELVYKAFDSDLEETKKIAEEIKRRAEEAREERRRRLE
B21: d4r5_design_ppi_48_dldesign_0_cycle0_af2pred (protein)
chain: KAEELFKKGLELVKEGIESEDKEKGKELVKKGSVLFREGLLEKYSEEPASEVVKIAQKIHEEWEKLLEEEFKKK
B22: d4r5_design_ppi_186_dldesign_0_cycle0_af2pred (protein)
chain: LEEVKEKAKEILEKAEKEMKAAKKVSEVNEIRRKGLKELAELGKSSSPEGKKIAYEKREELIEAAGEAMAKKL
B23: d4r5_design_ppi_147_dldesign_0_cycle1_af2pred (protein)
chain: SVQERARLAAKATRAAHKAKVAAKKIIELGGDKEKAKKLAKEAEKALEKAEEAMADPSKLEELKKATEEAEKLAKEALKEYEKLLA
B24: d4r5_design_ppi_142_dldesign_0_cycle0_af2pred (protein)
chain: MEEKRLEALKSQVEHAGEAAEKYGKELGEEEVKKARELKEKALKASAEEARELLKELRKFGKELKKKVEAKKAA
B25: d4r5_design_ppi_64_dldesign_0_cycle1_af2pred (protein)
chain: AAAGTATAETIVNLREAEHILKLLEKNKNIPKEQAEVFIKDSEEIIKEVEEALKKGLVSKELAEKALEAAKKALEAAKKAYKK
B26: d4r5_design_ppi_307_dldesign_0_cycle0_af2pred (protein)
chain: SAEKKAREESEKLREELRKKKEEAIARVKAYLAEKAKKDPSKAAEYEAKAKEVEAGGSGTATAALKEVKAEEAAEAAAKAAAA
B27: d4r5_design_ppi_312_dldesign_0_cycle1_af2pred (protein)
chain: DFEEAKKKAEEALKKLEELAKELGEEGKKLYEYAKKKFEKYSDDAASVEAAYYIIKGAYKKAEELLKEKKEKKKKEE
B28: d4r5_design_ppi_284_dldesign_0_cycle1_af2pred (protein)
chain: AAAEVQAKLEAAAKKAEELAKDPALKEAAEAAAKALTAAKSLPPEEAAPALVATNNALQDARFEATEKAFK
B29: d4r5_design_ppi_53_dldesign_0_cycle0_af2pred (protein)
chain: MKEKQEEARNDAIIESAKMAGAKNPEIGKLLKKATELTLENEEGKEEAKKLIEEVAKKGEEDTAKKLEKAVEALVKKKKEEEKKKK
B30: d4r5_design_ppi_288_dldesign_0_cycle0_af2pred (protein)
chain: MTKAENAAKILEYAAEADALGDKETAKKLRELAKKAREATAEEAKKLAKEAEKLLKEAEEKKEKEEKEEKEKKEEEEKK
B31: d4r5_design_ppi_37_dldesign_0_cycle0_af2pred (protein)
chain: GGAVDQVVDNVAKAVGAEAGARIRAAYEEGPEKAIATLEELAARLAAEDPELGAKAAKAARVLRSIVEDEKR
B32: d4r5_design_ppi_255_dldesign_0_cycle0_af2pred (protein)
chain: SEVEETKKKLAEASAELSELAAEADANPALAAAGKLAREALKKARELGKEGEENPEKALELYKKALEYAEKALKEVKALIEKAK
B33: d4r5_design_ppi_197_dldesign_0_cycle1_af2pred (protein)
chain: GKVEKEVKAAAEKAKKLVEEAKKLAESGDKETAKEGMKLAEEALKLAREAGKKAKKAGVKEELVKELEKLAEEAIEVRLDGLEVLAK
B34: d4r5_design_ppi_73_dldesign_0_cycle0_af2pred (protein)
chain: MKAVEELKERAKRRLKEAEEKHKENPLKGAAQAYAAAEYVKNFAEAAAKKYPEYKEELLAAGKEYAKELEEKAKEFEEEAKKLA
B35: d4r5_design_ppi_122_dldesign_0_cycle1_af2pred (protein)
chain: DAEKIAKADKLMEEAKKLAATGKKRKEALEKYKEAAALYAEVDPALAKEAIAKGQEALSEGRENEAEKRLK
B36: d4r5_design_ppi_251_dldesign_0_cycle1_af2pred (protein)
chain: MEKLKEIEEAAKKKLEEGAKKGEEAFKKAITEANLLAASDPEYSKEARAAVKKLAKEKKKELEEKKKKEEEEKKLK
B37: d4r5_design_ppi_320_dldesign_0_cycle1_af2pred (protein)
chain: ATPEEQKKESDYFKEVQKLAKEKAEAAAADPEAKQLALNLPLAAADPEEGKKVAAQVDKRLAALKAAKAAAAA
B38: d4r5_design_ppi_292_dldesign_0_cycle0_af2pred (protein)
chain: MKAKETAKALREAVKAAQEAVKAKGEEVKPEMSKLLEEAASSDAEETKKIAEEIKKKAKEVKEEKKKEEE

What follows are binders tested against VTCN1, Q7Z7D3.
VTCN1, Q7Z7D3, sequence (Q7Z7D3 whole entry): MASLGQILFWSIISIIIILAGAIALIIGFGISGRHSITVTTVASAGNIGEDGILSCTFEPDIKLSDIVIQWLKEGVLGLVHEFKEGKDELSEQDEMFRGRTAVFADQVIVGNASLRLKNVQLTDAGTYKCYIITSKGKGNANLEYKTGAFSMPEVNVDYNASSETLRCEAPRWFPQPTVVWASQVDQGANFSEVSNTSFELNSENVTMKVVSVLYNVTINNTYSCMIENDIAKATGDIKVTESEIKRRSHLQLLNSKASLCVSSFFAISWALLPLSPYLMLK

Binder	binding in a display sort
B1	not found
B2	not found
B3	not found
B4	not found
B5	not found
B6	not found
B7	not found
B8	not found
B9	not found
B10	not found
B11	not found
B12	not found
B13	not found
B14	not found
B15	not found
B16	not found
B17	not found
B18	not found
B19	not found

Binder	binding in a display sort
B20	not found
B21	not found
B22	not found
B23	not found
B24	not found
B25	not found
B26	not found
B27	not found
B28	not found
B29	not found
B30	not found
B31	not found
B32	not found
B33	not found
B34	not found
B35	not found
B36	not found
B37	not found
B38	not found
